Columns and labels:
[1] = molecular target: Protein kinase C gamma type (Homo sapiens) (UniProt P05129); details: at 1 µM;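 further: each value is an averaged percent inhibition of the enzyme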
[2] = molecular target: T1, Protein kinase C iota type (Homo sapiens) (UniProt P41743); details: at 0.1 µM
T1 sequence (whole entry): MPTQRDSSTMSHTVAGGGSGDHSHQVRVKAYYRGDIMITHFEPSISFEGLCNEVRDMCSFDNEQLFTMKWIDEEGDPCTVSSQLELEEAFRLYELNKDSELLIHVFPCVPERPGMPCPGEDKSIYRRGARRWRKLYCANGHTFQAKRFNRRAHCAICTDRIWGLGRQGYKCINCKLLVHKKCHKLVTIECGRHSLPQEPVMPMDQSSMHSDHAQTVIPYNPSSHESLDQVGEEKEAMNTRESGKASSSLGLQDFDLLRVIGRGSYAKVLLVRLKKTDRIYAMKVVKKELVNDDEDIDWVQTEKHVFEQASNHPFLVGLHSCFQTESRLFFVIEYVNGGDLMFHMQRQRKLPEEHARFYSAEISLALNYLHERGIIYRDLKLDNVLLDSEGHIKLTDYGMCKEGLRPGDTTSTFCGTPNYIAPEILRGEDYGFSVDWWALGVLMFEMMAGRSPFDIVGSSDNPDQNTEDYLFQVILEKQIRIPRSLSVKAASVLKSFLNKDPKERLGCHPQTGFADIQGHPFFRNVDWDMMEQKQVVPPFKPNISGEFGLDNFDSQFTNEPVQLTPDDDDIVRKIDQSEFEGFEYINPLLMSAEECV

[3] = molecular target: T1, Protein kinase C iota type (Homo sapiens); details: at 1 µM
[4] = molecular target: Protein kinase C theta type (Homo sapiens) (UniProt Q04759); details: at 0.1 µM
Protein kinase C theta type (Homo sapiens), sequence (Q04759 whole entry, looked up): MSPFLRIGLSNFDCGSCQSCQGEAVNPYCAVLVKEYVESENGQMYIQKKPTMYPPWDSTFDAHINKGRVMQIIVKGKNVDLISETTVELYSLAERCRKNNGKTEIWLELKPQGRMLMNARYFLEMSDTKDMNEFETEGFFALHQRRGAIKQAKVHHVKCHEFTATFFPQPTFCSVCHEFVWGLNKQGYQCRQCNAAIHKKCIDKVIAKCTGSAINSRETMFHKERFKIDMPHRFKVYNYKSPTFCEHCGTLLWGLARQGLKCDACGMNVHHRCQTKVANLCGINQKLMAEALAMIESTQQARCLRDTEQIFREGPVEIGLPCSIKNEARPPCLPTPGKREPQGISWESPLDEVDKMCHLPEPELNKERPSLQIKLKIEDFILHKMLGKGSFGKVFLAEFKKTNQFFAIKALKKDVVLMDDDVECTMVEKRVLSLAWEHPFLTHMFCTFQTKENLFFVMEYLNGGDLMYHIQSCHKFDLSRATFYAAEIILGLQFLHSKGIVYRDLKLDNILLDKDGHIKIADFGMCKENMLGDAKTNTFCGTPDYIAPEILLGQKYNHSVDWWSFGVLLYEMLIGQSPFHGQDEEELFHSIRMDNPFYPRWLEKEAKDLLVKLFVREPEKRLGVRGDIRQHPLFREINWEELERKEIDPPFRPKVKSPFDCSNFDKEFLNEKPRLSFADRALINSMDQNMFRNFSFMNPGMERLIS

[5] = molecular target: Protein kinase C theta type (Homo sapiens) (UniProt Q04759); details: at 1 µM
[6] = molecular target: Protein kinase C beta type (Homo sapiens) (UniProt P05771); details: at 0.1 µM
Protein kinase C beta type (Homo sapiens), sequence (P05771 2-671 limits assumed): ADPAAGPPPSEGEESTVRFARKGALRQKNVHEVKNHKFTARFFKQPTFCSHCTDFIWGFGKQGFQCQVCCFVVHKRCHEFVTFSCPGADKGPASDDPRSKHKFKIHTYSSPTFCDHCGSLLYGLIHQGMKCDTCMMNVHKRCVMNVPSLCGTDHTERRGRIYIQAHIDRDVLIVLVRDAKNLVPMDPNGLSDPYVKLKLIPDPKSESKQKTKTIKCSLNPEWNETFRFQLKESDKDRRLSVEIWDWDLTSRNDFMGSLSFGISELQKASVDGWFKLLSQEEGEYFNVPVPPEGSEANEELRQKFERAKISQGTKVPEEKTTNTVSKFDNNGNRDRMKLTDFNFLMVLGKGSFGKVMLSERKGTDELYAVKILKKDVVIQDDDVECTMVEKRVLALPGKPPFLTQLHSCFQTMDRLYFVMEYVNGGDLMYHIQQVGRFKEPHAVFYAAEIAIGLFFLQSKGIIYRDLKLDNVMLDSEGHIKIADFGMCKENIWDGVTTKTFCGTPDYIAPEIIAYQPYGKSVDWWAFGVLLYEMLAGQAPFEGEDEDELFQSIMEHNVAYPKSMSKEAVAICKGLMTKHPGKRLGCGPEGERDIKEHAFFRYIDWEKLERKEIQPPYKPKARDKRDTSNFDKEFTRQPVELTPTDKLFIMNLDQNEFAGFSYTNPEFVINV

[7] = molecular target: Protein kinase C beta type (Homo sapiens) (UniProt P05771); details: at 1 µM
[8] = molecular target: T2, Serine/threonine-protein kinase D1 (Homo sapiens) (UniProt Q15139); details: at 0.1 µM
T2 sequence (whole entry): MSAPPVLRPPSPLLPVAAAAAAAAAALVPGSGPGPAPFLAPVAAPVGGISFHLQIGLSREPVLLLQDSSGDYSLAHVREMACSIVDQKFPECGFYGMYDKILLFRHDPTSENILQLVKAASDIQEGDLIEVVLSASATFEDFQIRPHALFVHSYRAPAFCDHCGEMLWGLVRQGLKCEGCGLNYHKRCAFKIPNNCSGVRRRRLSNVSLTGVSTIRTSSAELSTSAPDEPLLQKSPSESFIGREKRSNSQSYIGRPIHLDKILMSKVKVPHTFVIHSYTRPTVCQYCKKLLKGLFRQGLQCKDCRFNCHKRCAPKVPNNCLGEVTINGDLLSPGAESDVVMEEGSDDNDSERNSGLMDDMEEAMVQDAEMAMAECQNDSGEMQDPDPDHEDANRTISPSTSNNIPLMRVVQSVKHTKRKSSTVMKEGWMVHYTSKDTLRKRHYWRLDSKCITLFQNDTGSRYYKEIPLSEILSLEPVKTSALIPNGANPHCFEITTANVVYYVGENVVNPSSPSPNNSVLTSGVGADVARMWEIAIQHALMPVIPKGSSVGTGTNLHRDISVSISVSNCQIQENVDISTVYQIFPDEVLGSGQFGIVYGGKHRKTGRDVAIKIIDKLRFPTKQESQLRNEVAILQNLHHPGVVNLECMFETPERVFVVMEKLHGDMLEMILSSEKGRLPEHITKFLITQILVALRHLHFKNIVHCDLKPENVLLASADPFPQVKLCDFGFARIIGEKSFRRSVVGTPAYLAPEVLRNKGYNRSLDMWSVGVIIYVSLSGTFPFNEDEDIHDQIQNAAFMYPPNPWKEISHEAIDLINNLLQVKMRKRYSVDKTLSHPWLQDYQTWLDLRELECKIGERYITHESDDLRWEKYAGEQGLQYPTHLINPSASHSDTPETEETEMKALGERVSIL

[9] = molecular target: T2, Serine/threonine-protein kinase D1 (Homo sapiens); details: at 1 µM
[10] = molecular target: T3, Serine/threonine-protein kinase D2 (Homo sapiens) (UniProt Q9BZL6); details: at 0.1 µM
T3 sequence (whole entry): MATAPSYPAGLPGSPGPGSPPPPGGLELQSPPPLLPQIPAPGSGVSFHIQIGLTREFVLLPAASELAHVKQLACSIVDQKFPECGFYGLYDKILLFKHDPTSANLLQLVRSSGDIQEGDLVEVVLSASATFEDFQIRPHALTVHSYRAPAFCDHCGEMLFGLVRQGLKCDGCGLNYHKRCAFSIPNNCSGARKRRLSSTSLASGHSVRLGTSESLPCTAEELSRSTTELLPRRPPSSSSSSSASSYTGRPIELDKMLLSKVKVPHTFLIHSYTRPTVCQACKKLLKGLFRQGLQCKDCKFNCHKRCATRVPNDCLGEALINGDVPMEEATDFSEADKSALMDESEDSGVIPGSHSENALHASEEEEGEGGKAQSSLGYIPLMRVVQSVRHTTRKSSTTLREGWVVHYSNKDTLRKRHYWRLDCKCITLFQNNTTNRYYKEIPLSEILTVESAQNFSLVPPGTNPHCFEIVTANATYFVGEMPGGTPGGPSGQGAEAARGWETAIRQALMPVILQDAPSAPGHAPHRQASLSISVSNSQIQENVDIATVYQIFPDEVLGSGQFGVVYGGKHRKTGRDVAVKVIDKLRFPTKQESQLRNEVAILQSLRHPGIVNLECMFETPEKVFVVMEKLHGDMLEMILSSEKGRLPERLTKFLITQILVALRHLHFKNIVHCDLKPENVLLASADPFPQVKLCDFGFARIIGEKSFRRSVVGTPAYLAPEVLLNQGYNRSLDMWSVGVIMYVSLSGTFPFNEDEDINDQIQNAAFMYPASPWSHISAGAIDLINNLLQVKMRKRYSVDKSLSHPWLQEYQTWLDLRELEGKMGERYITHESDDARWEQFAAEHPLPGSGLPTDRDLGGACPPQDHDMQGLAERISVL

[11] = molecular target: T3, Serine/threonine-protein kinase D2 (Homo sapiens); details: at 1 µM
[12] = molecular target: T4, Serine/threonine-protein kinase D3 (Homo sapiens) (UniProt O94806); details: at 0.1 µM
T4 sequence (whole entry): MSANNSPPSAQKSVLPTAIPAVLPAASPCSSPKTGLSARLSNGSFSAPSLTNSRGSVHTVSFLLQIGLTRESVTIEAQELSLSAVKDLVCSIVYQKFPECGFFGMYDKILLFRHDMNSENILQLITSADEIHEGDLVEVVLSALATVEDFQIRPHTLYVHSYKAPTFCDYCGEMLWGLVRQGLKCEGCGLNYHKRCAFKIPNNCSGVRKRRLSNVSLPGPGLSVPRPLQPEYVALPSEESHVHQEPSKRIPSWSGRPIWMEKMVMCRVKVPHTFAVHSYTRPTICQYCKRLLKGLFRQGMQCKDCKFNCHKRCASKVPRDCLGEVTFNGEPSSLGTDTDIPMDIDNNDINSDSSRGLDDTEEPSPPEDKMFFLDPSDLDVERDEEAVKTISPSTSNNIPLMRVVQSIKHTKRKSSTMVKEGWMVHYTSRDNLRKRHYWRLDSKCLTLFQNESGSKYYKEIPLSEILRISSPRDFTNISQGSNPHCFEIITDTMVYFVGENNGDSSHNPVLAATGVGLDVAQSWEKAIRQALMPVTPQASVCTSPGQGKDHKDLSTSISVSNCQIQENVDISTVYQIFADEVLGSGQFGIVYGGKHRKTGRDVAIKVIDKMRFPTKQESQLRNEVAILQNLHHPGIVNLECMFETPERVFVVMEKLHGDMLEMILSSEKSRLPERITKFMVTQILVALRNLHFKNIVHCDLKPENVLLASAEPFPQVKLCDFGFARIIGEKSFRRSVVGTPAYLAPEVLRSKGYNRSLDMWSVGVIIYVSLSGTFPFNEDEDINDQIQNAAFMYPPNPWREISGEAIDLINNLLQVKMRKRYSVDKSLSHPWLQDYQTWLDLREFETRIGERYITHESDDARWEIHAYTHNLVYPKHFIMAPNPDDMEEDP

[13] = molecular target: T4, Serine/threonine-protein kinase D3 (Homo sapiens); details: at 1 µM
[14] = molecular target: T5, cGMP-dependent protein kinase 1 (Homo sapiens) (UniProt Q13976); details: at 0.1 µM
T5 sequence (whole entry): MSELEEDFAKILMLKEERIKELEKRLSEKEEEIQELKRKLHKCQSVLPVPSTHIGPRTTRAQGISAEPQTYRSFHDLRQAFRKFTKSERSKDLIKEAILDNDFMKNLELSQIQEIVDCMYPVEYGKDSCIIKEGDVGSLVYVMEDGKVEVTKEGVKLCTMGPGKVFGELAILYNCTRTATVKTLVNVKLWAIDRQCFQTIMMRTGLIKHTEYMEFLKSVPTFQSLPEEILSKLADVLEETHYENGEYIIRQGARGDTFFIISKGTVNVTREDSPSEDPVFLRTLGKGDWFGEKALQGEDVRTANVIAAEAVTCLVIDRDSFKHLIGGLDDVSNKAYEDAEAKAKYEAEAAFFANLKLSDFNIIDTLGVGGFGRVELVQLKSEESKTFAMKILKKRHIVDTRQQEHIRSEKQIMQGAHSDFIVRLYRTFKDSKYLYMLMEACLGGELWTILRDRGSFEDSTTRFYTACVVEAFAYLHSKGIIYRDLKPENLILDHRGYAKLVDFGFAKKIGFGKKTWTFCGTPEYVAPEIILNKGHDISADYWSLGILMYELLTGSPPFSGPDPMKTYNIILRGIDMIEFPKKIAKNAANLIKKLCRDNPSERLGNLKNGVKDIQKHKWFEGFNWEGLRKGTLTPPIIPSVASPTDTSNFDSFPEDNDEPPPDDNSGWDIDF

[15] = molecular target: T5, cGMP-dependent protein kinase 1 (Homo sapiens); details: at 1 µM
[16] = molecular target: T6, cGMP-dependent protein kinase 2 (Homo sapiens) (UniProt Q13237); details: at 0.1 µM
T6 sequence (whole entry): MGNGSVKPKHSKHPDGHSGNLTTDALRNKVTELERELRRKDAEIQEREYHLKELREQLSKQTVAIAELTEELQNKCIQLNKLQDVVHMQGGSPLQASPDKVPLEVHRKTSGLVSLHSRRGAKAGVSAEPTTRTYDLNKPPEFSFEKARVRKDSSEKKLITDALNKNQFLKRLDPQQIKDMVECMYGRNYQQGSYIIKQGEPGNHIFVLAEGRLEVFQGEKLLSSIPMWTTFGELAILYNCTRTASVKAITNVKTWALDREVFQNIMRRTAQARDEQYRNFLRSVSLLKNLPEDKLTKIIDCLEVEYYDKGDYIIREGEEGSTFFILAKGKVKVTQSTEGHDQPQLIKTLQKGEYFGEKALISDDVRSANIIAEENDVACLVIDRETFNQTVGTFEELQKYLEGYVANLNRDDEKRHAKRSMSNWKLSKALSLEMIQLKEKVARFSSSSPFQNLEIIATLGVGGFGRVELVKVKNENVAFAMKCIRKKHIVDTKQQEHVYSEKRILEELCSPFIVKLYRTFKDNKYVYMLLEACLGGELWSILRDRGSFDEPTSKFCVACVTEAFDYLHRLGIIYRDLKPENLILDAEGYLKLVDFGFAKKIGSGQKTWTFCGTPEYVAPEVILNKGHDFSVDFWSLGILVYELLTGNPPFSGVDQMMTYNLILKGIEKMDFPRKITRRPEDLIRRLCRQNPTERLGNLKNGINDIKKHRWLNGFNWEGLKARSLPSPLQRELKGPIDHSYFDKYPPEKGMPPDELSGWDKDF

[17] = molecular target: T6, cGMP-dependent protein kinase 2 (Homo sapiens); details: at 1 µM
[18] = molecular target: T7, cAMP-dependent protein kinase catalytic subunit PRKX (Homo sapiens) (UniProt P51817); details: at 0.1 µM
T7 sequence (whole entry): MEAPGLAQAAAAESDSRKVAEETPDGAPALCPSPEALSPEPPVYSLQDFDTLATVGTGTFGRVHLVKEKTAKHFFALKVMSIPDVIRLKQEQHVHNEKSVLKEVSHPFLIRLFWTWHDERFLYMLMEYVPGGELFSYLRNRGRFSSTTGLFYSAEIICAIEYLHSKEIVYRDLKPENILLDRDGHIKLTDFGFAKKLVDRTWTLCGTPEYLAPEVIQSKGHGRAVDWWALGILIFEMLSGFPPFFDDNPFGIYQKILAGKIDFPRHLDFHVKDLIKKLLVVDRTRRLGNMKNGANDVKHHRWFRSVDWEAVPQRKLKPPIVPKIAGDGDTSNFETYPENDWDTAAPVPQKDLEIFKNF

[19] = molecular target: T7, cAMP-dependent protein kinase catalytic subunit PRKX (Homo sapiens); details: at 1 µM
[20] = molecular target: Rho-associated protein kinase 1 (Homo sapiens) (UniProt Q13464); details: at 0.1 µM;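 further: values are mean percent inhibition of ROCK1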
Rho-associated protein kinase 1 (Homo sapiens), sequence (Q13464 2-1354 limits assumed): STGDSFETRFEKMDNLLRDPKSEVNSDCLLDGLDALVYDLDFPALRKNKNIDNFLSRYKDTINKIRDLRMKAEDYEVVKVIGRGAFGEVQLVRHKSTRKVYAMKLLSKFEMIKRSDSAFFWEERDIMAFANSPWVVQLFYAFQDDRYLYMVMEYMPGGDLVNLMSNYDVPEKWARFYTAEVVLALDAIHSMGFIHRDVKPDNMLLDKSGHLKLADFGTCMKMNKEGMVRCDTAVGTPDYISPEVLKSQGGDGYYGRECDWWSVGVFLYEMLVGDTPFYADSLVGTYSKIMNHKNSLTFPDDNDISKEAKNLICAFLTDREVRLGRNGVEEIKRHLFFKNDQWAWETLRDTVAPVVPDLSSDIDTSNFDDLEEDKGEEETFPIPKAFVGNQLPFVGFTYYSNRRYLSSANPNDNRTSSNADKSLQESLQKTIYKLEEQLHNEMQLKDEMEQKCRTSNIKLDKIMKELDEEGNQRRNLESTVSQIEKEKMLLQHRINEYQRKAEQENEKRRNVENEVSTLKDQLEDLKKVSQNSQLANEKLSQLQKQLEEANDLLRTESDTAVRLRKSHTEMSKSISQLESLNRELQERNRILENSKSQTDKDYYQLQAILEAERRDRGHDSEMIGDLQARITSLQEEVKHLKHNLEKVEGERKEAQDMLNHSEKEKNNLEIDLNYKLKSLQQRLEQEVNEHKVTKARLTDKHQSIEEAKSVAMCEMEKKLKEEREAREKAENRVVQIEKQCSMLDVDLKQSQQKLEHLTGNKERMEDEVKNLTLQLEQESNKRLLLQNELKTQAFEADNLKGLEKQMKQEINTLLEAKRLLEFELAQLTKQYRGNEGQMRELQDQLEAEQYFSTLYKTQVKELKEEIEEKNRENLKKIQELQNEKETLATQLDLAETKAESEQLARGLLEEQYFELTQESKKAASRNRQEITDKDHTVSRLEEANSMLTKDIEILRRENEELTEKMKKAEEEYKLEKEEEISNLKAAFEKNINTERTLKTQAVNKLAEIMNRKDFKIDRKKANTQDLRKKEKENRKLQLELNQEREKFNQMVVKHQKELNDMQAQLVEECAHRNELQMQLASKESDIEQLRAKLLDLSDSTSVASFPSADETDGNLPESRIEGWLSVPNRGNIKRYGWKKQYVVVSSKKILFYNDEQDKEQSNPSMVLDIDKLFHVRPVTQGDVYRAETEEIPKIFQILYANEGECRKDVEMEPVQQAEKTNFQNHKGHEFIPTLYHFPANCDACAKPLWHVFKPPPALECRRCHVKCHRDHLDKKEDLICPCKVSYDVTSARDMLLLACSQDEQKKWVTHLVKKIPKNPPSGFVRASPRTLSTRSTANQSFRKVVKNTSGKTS

Row | Compound | inhibition [1] | inhibition [2] | inhibition [3] | inhibition [4] | inhibition [5] | inhibition [6] | inhibition [7] | inhibition [8] | inhibition [9] | inhibition [10] | inhibition [11] | inhibition [12] | inhibition [13] | inhibition [14] | inhibition [15] | inhibition [16] | inhibition [17] | inhibition [18] | inhibition [19] | inhibition [20]
1 | Cc1c2ccc(N(C)c3ccnc(Nc4cccc(S(N)(=O)=O)c4)n3)cc2nn1C | 6.91% | 1.66% | 2.75% | 1.34% | 2.51% | 1.36% | 2.7% | -0.64% | 2.68% | 1.1% | 0.98% | 2.69% | 2.71% | 3.15% | 5.31% | 2.54% | 4.29% | 2.29% | 1.21% | 1.12%
2 | CC1(C)CC(n2cnc(-c3ccc(F)cc3)c2-c2ccnc(N)n2)CC(C)(C)N1 | 1.2% | 0.48% | 0.2% | 0.49% | 1.27% | 1.08% | 4.59% | 0.74% | 3.49% | 1.47% | 3.58% | 1.4% | 3.8% | 0.62% | 2.53% | 1.24% | 2.55% | 0.98% | 2.76% | 1.34%
3 | Fc1ccc(Nc2nccc(-c3c(-c4ccc(C(F)(F)F)cc4)nn4ncccc34)n2)cc1F | 4.39% | 0.34% | 3.68% | 1.71% | 0.47% | 0.7% | 0.3% | 3.32% | 5.39% | 3.45% | 3.98% | 5.05% | 4.35% | 2.4% | 3.28% | 0.92% | 2.82% | 0.62% | -1.3% | 0.45%

Source: ChEMBL document CHEMBL1961873, “Compounds: GSK PKIS; Assays: Nanosyn kinase panel” (2012)
